Data on 107 molecules can be found in ChEMBL document CHEMBL3988442, “University of Dundee, Small-Polar-MMV Screening Library” (2021).

Structures are written as SMILES. In all, about 53,000 compounds went through this assay and about 900 (1.7%) showed an effect of 50% or more. What follows is part of a selection rich in strong results, with near analogues and random picks from the rest.

The test has as its system Mycobacterium tuberculosis. In words: Cornell - Phenotypic assay to identify agents that inhibit growth of Mycobacterium tuberculosis. It counts as functional. More on the design: scale not given: direction of the effect not stated beside the values. The settings on record: 10 mM as filed; unlikely as a test dose.
Regarding `Cc1cc2ccccc2n1CCC(=O)N1CCC2(CC1)CNC(=O)C2`, the “Percent Effect” value is -9.599%.
Take `COc1ccc(CC(=O)NCCCc2nnc3nc(C)cc(C)n23)cc1`: the “Percent Effect” value is reported as -52.99%.
For `CN1CCOC(CN(C(=O)CCc2cnn(C)c2)c2nccs2)C1` (configuration not stated), the “Percent Effect” value is reported as -11.48%.
On to `CCOc1ccccc1C(=O)NCCC(O)c1ccoc1` (configuration not stated), for which the “Percent Effect” value is 22.79%.
In the case of `CC(=O)NCCN1CCC(c2cccs2)CC1` it was 5.988%; in that of `Cc1noc(NC(=O)c2ccc(C#N)cc2)n1`, 13.91%; in that of `COc1ccccc1CCNS(=O)(=O)N1CCOCC1`, -2.569%.
`CC(Cn1cccn1)NCc1csc(-c2ccc3c(c2)OCO3)n1` (configuration not stated): the “Percent Effect” value is 59.29%.
As to `CCOc1ncccc1CNS(=O)(=O)c1ccc2c(c1)CCC2`, the “Percent Effect” value turned out to be 13.09%.
The same measure for `CCC(O)Cn1nc(-c2ccc(C(=O)O)cc2)cc1-c1ccc(F)cc1` (configuration not stated): 43.49%; for `CCCC(=O)N(CCCN1CCOCC1)c1nc2c(C)ccc(Cl)c2s1.Cl`: 110.2%; for `Cc1nn(C)cc1NC(=O)CC1CCN(C(=O)Cc2ccccc2)CC1`: -9.652%.
For `Cc1ccc(-c2nnc(CNCCn3cc(C)cn3)o2)cc1`, the “Percent Effect” value came out at 51.67%.
Consider `CCn1nc(C)c(CNC(=O)c2nnc3ccc(Cl)cc3n2)c1C`, for which the “Percent Effect” value came out at 64.24%.
`O=C(Nc1cccn(Cc2ccc(F)cc2)c1=O)c1cnc[nH]1`: the “Percent Effect” value was found to be 15.84%.
As for `COc1ccc(Cl)cc1C(=O)N1C[C@@H](NC(=O)N(C)C)[C@H](C(C)C)C1`, the “Percent Effect” value was found to be -26.21%.
For `COc1ccccc1-c1cc(NC(=O)COCC2CC2)[nH]n1`, the “Percent Effect” value is reported as 43.6%.
As for `O=C(Nc1cccnn1)NC(CCCO)c1ccccc1` (configuration not stated), the “Percent Effect” value is -8.222%.
The same measure for `CNc1ccc(C2CN(c3cc(C)nc(N)n3)CCO2)nc1` (configuration not stated): 24.16%.
As for `Cc1nn(CC(C)C)c(N(C)C)c1CNCc1cc2ccccc2[nH]1`, the “Percent Effect” value stood at 72.88%.
The same measure for `Cc1nn(CC(C)C)c(N(C)C)c1CNCc1cccnc1N(C)C`: 34.46%; for `Cc1ncc(-c2ccccn2)c(CCNC(=O)C2CCCC2)n1`: -18.28%.
In the case of `CNS(=O)(=O)c1ccc(C(=O)NC2CCOc3ccccc32)o1` (configuration not stated) it was 7.684%; in that of `COc1ccc2c3c1CN(C(=O)N(C)C)CC3=CC(C)(C)CO2`, 89.58%; in that of `CN(C)CCNc1ccc(-c2nc(COc3ccccc3)no2)cn1`, 16.69%.
In the case of `CC(C)N1CCC2(CCN(C(=O)c3cccnc3)CC2)C1.O=C(O)C(F)(F)F.O=C(O)C(F)(F)F` it was -3.69%.
As to `CCOc1ccccc1-n1c(C2CC(=O)N(C)C2)n[nH]c1=O` (configuration not stated), the “Percent Effect” value is -16.7%.
In the case of `CS(=O)(=O)N1CCC(OCCCc2ccccc2)C1` (configuration not stated) it was 18.05%; in that of `COc1cccc(CN(C)C(=O)CN2CC(n3nc(C)cc3C)C2)c1`, 24.75%; in that of `Cc1c(CN(C)c2cc(C3CCCNC3)ncn2)[nH]c2ccccc12` (configuration not stated), 61.5%.
Consider `CN(CCc1nccs1)C(=O)CC1(O)CCCCC1`, for which the “Percent Effect” value came out at 19.59%.
In the case of `Cc1cnn(CC2CCCN2Cc2nc3ccccc3n2C)c1` (configuration not stated) it was 81.85%; in that of `Cc1cc(O)c(OCC(=O)/N=c2\[nH]c(C)c(C)s2)cn1`, 27.09%; in that of `CCc1nnc2n1CCN(Cc1nnc(-c3occc3C)o1)C2`, -3.481%.
In the case of `OCCc1cc(C2CCCN2c2ncccn2)n[nH]1` (configuration not stated), the “Percent Effect” value turned out to be 5.746%.
In the case of `CS(=O)(=O)NCCCNC(=O)c1cccc(-n2cccc2)c1` it was -24.26%.
In the case of `COc1cccc2ccc(N3CCC(O)(C(=O)O)CC3)nc12` it was -24.68%; in that of `COc1ccc(CN2CCN(c3ncc(Cl)cn3)CC2)cc1`, 15.9%; in that of `N#Cc1cn[nH]c1NCc1cc(Br)ccc1O`, -2.668%.
Consider `Cc1cc(-c2cnc(NCc3ccccn3)nc2C(C)C)on1`, for which the “Percent Effect” value came out at 76.78%.
The same measure for `CCc1noc(CN(Cc2cccs2)CC2CCCO2)n1` (configuration not stated): -2.113%; for `Cc1cc(C)n(CC2CCCN2C(=O)c2ccc3nnc(C)n3c2)n1` (configuration not stated): 12.74%; for `Cc1ccccc1N1CCN(c2nc(N(C)C)nc3c2CCNC3)CC1`: -18.26%.
In the case of `CCn1cc(-c2cc(C(F)(F)F)nc(NC3CCCC3)n2)c(C)n1` it was 101.8%.
In the case of `Cc1cc(-c2cnc(NCc3ccc4c(c3)OCO4)nc2C(C)C)on1` it was 24.22%; in that of `COc1ccc(N2CCC(N3C[C@H](NC(C)=O)[C@@H](C(C)C)C3)CC2)cc1`, 33.6%.
Turning to `Cc1cc(NCc2cccc(C#N)c2)ccc1C(N)=O`, the “Percent Effect” value amounted to 38.13%.
The same measure for `CCN(C)c1ncnc2c1CCN(S(=O)(=O)c1ccccc1)CC2.O=C(O)C(F)(F)F`: 2.965%; for `FC(F)(F)c1cc(C2CCCN(c3ncccn3)C2)n2ccnc2n1` (configuration not stated): 58.69%; for `c1coc(CNCC2Cn3nncc3CO2)c1` (configuration not stated): -14.67%.
On to `Cc1cnn(CC2CN(c3ncnc4ccccc34)CCO2)c1` (configuration not stated), for which the “Percent Effect” value was 29.19%.
Take `CCCN(CCC)c1nc(N)nc(-c2cc(Cl)ccc2OC)n1`: the “Percent Effect” value was determined as 61.82%.
In the case of `Cc1ccccc1CC(=O)NCc1cnc(CC2CCN(C)CC2)cn1` it was 48.16%.
Consider `O=C(c1ccc(O)c(Cl)c1)N1CCN(c2nccs2)CC1`, for which the “Percent Effect” value is listed as 19.4%.
The same measure for `CC(C)c1cc(N2CCN(c3ccc(O)cc3)CC2)n2nccc2n1`: 106.1%; for `CC(=O)N1CCCC1c1ccnc(Nc2cncnc2)n1` (configuration not stated): -12.16%; for `CCN(CC)S(=O)(=O)CC(=O)N1CCc2ccc(Cl)cc21`: 4.859%.
With `O=C(C1CCCO1)N1C[C@@H]2CCN(c3cnccn3)C[C@@H]2C1.O=C(O)C(F)(F)F` (some centres not stated), the “Percent Effect” value was 30.53%.
The same measure for `Cn1ccnc1CNC1CCCOc2c1ccc1ccccc21` (configuration not stated): 21.15%; for `Cc1cnn(C2CN(Cc3nnc(-c4ccccc4Cl)o3)C2)c1`: -48.85%; for `O=S(=O)(Nc1c(F)cccc1N1CCCC1)c1cncc(F)c1`: 35.26%.
Take `COC(=O)C1CCN(C(=O)c2nnc3ccc(C)cc3n2)CC1`: the “Percent Effect” value turned out to be -19.31%.
Turning to `CC(CNC(=O)c1ccc(C#N)cc1)N1CCc2ccccc21` (configuration not stated), the “Percent Effect” value is recorded as 20.43%.
The same measure for `COc1cccc(CN2CC[C@H](NC(C)=O)[C@@H](O)CC2)c1F`: -15.13%.
In the case of `O=S(=O)(Nc1cnc(N2CCOCC2)nc1)c1ccc(C(F)(F)F)cc1` it was 57.68%.
`CCc1ccc2c(C3CN(C(C)=O)C3)ncn2c1`: the “Percent Effect” value is listed as 27.54%.
In the case of `CC(C)c1cc(CN2CCC(N)CC2)no1` it was -17.69%; in that of `Cc1cc(O)nc(C2CN(CCO)CCO2)n1` (configuration not stated), -14.9%; in that of `CC(C)CC(=O)N1CC(=O)c2sc(NCCc3ccccc3)nc2C1`, -41.09%.
In the case of `O=C(Cn1cc(Cl)cn1)NCCN1CCC(O)(c2ccc(F)cc2)CC1`, the “Percent Effect” value was 36.23%.
For the molecule `Cc1cc(=O)[nH]c(-n2nc(C)c(CCC(=O)NCc3cccs3)c2C)n1`, the “Percent Effect” value was 13.95%.
Regarding `OCCN1CCN(Cc2cc3c(cc2Br)OCCO3)CC1`, the “Percent Effect” value is -50.33%.
The same measure for `O=C(CCC(=O)N1CCC(OCc2cccnc2)CC1)c1ccccc1`: -10.19%; for `CN(C)CC1(O)CCN(C(=O)Cc2ccc3c(c2)CCC3)C1` (configuration not stated): 59.81%; for `CSCCC(NC(N)=O)C(=O)NCc1c(C)nn(-c2ccccc2)c1C` (configuration not stated): -4.034%.
For `CC1CCN(C(=O)NCCc2cc(F)ccc2F)C1` (configuration not stated), the “Percent Effect” value is on record as 29.01%.
On to `Cc1cc(NCc2ccc(CO)cc2)n2nc(C)cc2n1`, for which the “Percent Effect” value is given as -38.88%.
In the case of `CCS(=O)(=O)NCCCNc1cc(N2CCCC2CO)ncn1` (configuration not stated) it was 22.16%; in that of `CN(C)c1cc(C2CCCN(S(=O)(=O)C3CCCC3)C2)ccn1` (configuration not stated), 15.85%; in that of `O=C(c1cc(COc2ccc3c(c2)OCO3)[nH]n1)N1CCCC(O)C1` (configuration not stated), 44.89%.
The same measure for `O=C(COCC1CC1)Nc1cc(-c2ccc(Br)s2)n[nH]1`: 108.2%; for `CCN(C)C(=O)c1cc(-c2cn(C(C)C)cn2)n2ccccc12`: -58.24%.
Regarding `Cc1cc(NCCCNc2cccnc2)n2nc(C)c(C)c2n1`, the “Percent Effect” value was 31.25%.
Consider `O=C(O)C(F)(F)F.O=C(O)C(F)(F)F.c1cncc(-c2ccc3c(c2)CCC32CCN(Cc3nccs3)CC2)c1`, for which the “Percent Effect” value came to 61.89%.
The same measure for `Cc1ncncc1C(=O)N1CCCC(Cc2nccs2)C1` (configuration not stated): -16.51%; for `CCCn1ncc(-c2ccnc(NC3CC(C)(C)NC(C)(C)C3)n2)c1C`: -32.04%; for `COc1ccc(-c2cc(C3CCCCCN3S(=O)(=O)N(C)C)on2)cc1` (configuration not stated): 15.93%.
The same measure for `Cn1cc(CN(Cc2ccccc2)CC(O)c2cccs2)cn1` (configuration not stated): 103.2%.
Turning to `Cc1ccc(N2N=C(C(N)=O)S(=O)(=O)c3cccnc32)cc1`, the “Percent Effect” value was determined as 106.9%.
Turning to `Nc1cc(N2CCCC(COc3ccc(F)cc3)C2)nc(N)n1` (configuration not stated), the “Percent Effect” value is -4.088%.
For `Cc1c[nH]nc1C1CCCN1Cc1ccncc1` (configuration not stated), the “Percent Effect” value worked out at 14.55%.
`CC(C)c1nccc(C2CC(=O)Nc3n[nH]c(C4CCC4)c32)n1` (configuration not stated): the “Percent Effect” value came to 28.48%.
`CCOc1ccccc1C(=O)NS(=O)(=O)c1ccc2c(c1)OCCCO2`: the “Percent Effect” value turned out to be 27.03%.
Consider `CCn1cc(CN2C[C@@H]3CCCN3C[C@H]2CCSC)c(C)n1`, for which the “Percent Effect” value turned out to be -15.91%.
The same measure for `CCS(=O)(=O)N1CCC2(CC1)CN(CC1CCOC1)c1ccccc12.O=C(O)C(F)(F)F` (configuration not stated): -6.416%; for `CC(=O)Nc1cccc(OCCNC(=O)N(C)Cc2ccco2)c1`: 2.051%; for `Cc1noc(C(C)C)c1C(=O)NS(=O)(=O)c1ccc(Cl)cc1`: 78.7%.
In the case of `CN(Cc1cc2cc(F)ccc2[nH]1)C(=O)C1CC(=O)N(C(C)(C)C)C1` (configuration not stated) it was 23.39%; in that of `Cc1nn(C)c(C)c1NC(=O)CN1CCOC(CN(C)C)C1` (configuration not stated), 13.8%.
The same measure for `CCn1cc2c(n1)C(COC)CN(C(=O)c1ccccn1)C2` (configuration not stated): 22.8%; for `Cc1cc(C)n2c(CNCc3ccc(OC(F)F)cc3)cnc2n1`: -7.615%; for `Cc1ccc(NC(=O)CNc2cccc3c2CCCC3)c(Br)c1`: 51.04%.
Turning to `CN1CCC2(CC1)C(=O)N(CC1CC1)c1ccccc12.O=C(O)C(F)(F)F`, the “Percent Effect” value is 8.295%.
Consider `CN(C)C(=O)N1C[C@@H]2CC[C@H](C1)N(C(=O)c1c(Cl)cccc1Cl)C2`, for which the “Percent Effect” value is given as 3.535%.
In the case of `O=C(Cc1ccccc1)NCc1ncc(-c2ccccc2C(=O)O)cn1` it was 23.42%; in that of `Cc1cc(N2CCC(C(=O)O)(n3ccc(C(C)(C)C)n3)CC2)nc(N)n1`, 5.557%.
In the case of `Cc1nn(C)c(N(C)C)c1CNC1CCCCNC1=O` (configuration not stated) it was 63.11%.
